Screens (PubChem)
Only some compounds are listed: those with a hit (about 4.6% of all), similar ones and a draw of the others.
ssDAF-12 act = S. stercoralis DAF-12 activation, primary screen; HEK293 ssDAF-12/GRIP1 lit1-tk-luc reporter, luminescence; % of 3 µM dafachronic acid response; activation, % at 6.8 µM; actives 1% (n = 370,000);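 active means activation above the mean over all tested compounds plus 3 SD, cut at about 0.9% in these data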;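 further: 0% = DMSO-only wells and 100% = 3 µM delta7-dafachronic acid wells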
Wee1 stabilizer = blocks degradation of human Wee1 kinase | P30291 | HeLa Luc-Wee1K328M stability, luciferase luminescence; 100% = proteasome inhibitor MG132 effect | reporter increase, % at 5 µM | actives 1.2% (n = 220,000) | AID 1321;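 active means activation above the mean of all tested compounds plus 3 SD, set per screening run, cut at about 8.8% in these data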;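 further: cells exposed to compound for 20 h before luminescence read; 0% = DMSO alone and 100% = MG132 at 30 µM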
DAX1 inh-1 = blocks DAX1 repression of SF-1 activated StAR promoter; actives 1.1% (n = 370,000); AID 652010; inhibition, % at 6.8 µM; HEK293T StAR-luciferase reporter, SF-1/DAX-1 repression relief;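 active means inhibition above the mean over all tested compounds plus 3 SD, cut at about 3.6% in these data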;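 further: 0% = DAX-1 cells with DMSO and 100% = cells lacking DAX-1 with DMSO; higher inhibition means more luminescence from relief of DAX-1 repression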
hgDAF12 agonist = agonists of H. glycines DAF-12 nuclear receptor | HEK293 GAL4-hgDAF12 UAS-luciferase reporter, agonist luminescence; normalized to butyrate control | activation, % at 6.8 µM | actives 1.8% (n = 370,000) | AID 687014;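 active means activation above a cutoff set at the mean of all screened compounds plus 3 SD, cut at about 10% in these data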;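 further: 0% = DMSO wells and 100% = sodium butyrate wells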
DAX1 inh-2 = inhibitors of human orphan nuclear receptor DAX1 (NR0B1); P51843; HEK293 Gal4-DAX1 luciferase reporter, luminescence; inhibition, % at 6.75 µM; actives 0.99% (n = 340,000);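 active means inhibition above the mean over all tested compounds plus 3 SD, cut at about 4.2% in these data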;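 further: 0% = DAX1-transfected cells with DMSO and 100% = empty-vector control cells with DMSO; inhibition shows as a rise in luminescence from relieved DAX1 repression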
Target sequence (P51843 207-470 limits assumed): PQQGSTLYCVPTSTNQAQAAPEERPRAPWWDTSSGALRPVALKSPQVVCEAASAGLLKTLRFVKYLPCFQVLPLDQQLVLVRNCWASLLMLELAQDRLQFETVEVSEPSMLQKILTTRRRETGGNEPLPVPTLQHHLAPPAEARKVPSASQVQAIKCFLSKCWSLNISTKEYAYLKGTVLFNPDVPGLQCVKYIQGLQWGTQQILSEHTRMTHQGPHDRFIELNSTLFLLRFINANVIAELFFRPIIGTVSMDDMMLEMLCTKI
hcDAF-12 act = activates DAF-12 receptor from parasite H. contortus | HEK293 hcDAF-12 lit1-tk-luc reporter, luminescence; 0% DMSO, 100% Δ7-dafachronic acid | activation, % at 6.8 µM | actives 1.4% (n = 370,000) | AID 652067;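 active means activation above the mean of all tested compounds plus 3 SD, cut at about 5.5% in these data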;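 further: 100% = response to 3 µM Δ7-dafachronic acid high control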
* = called active by the depositor.

For CCC(C(=O)NC1CCCC1)N(C(=O)Cn1nnc(-c2ccc(C)o2)n1)c1cnc2ccccc2c1 (centres undefined) the results were ssDAF-12 act -2, Wee1 stabilizer 9.8*, DAX1 inh-1 -1, hgDAF12 agonist -4, DAX1 inh-2 0 and hcDAF-12 act -2.
For O=C(NCCOC(=O)Nc1cccc2ccccc12)OCc1ccccc1 the results were ssDAF-12 act 0, DAX1 inh-1 -2, hgDAF12 agonist 0, DAX1 inh-2 0 and hcDAF-12 act -1.
For CCOC(=O)CCC(=O)N1CCNC(=O)C1 the results were ssDAF-12 act -2, Wee1 stabilizer -2, DAX1 inh-1 0, hgDAF12 agonist 0, DAX1 inh-2 2 and hcDAF-12 act 5.6*.
For COC(=O)C1CCN(S(=O)(=O)CCNC(=O)c2ccccc2)CC1 the results were ssDAF-12 act -1, DAX1 inh-1 0, hgDAF12 agonist 0, DAX1 inh-2 1 and hcDAF-12 act 0.
COc1ccccc1OCCNC(=O)c1cc(SC)ccc1Cl was read as ssDAF-12 act -2, Wee1 stabilizer -1, DAX1 inh-1 0, hgDAF12 agonist -1, DAX1 inh-2 -1 and hcDAF-12 act -2.
Screening Cc1cnc(C(=O)OCC(=O)c2c[nH]c3ccccc23)cn1 returned ssDAF-12 act 0, DAX1 inh-1 2, hgDAF12 agonist 5, DAX1 inh-2 1 and hcDAF-12 act 4.
Screening Cc1cc(Cl)ccc1NC(=O)CN(C)C1=NS(=O)(=O)c2ccccc21 returned ssDAF-12 act -1, DAX1 inh-1 0, hgDAF12 agonist 1, DAX1 inh-2 -1 and hcDAF-12 act -1.
COc1ccc(OC)c(/C=C/C(=O)NC2=NCCS2)c1 was read as ssDAF-12 act -1, Wee1 stabilizer 0, DAX1 inh-1 1, hgDAF12 agonist 2, DAX1 inh-2 0 and hcDAF-12 act 2.
Screening O=C(NCCOc1ccccc1F)c1cc(F)c(F)cc1Cl returned ssDAF-12 act 1.2*, Wee1 stabilizer -1, DAX1 inh-1 3.7*, hgDAF12 agonist 13*, DAX1 inh-2 1 and hcDAF-12 act 5.
Screening COc1ccc(NC(=O)COC(=O)Cc2coc3cc(OC)ccc23)c(OC)c1 returned ssDAF-12 act -1, DAX1 inh-1 -1, hgDAF12 agonist 1, DAX1 inh-2 -1 and hcDAF-12 act 0.
Screening O=C(Cn1nnc2ccccc2c1=O)N[C@@H](Cc1c[nH]c2ccccc12)C(=O)O returned ssDAF-12 act 1.0*, Wee1 stabilizer -1, DAX1 inh-1 1, hgDAF12 agonist -1, DAX1 inh-2 2 and hcDAF-12 act 3.
Screening COc1ccc(C(=O)/C(=C/N(C)C)S(=O)(=O)c2ccccc2)cc1 returned ssDAF-12 act -1, Wee1 stabilizer 1, DAX1 inh-1 2, hgDAF12 agonist 12*, DAX1 inh-2 1 and hcDAF-12 act 3.
`Clc1ccc(Cn2ccc3ccccc32)cn1` gave ssDAF-12 act -1, DAX1 inh-1 0, hgDAF12 agonist -1, DAX1 inh-2 6.0* and hcDAF-12 act 1.
For CC1=NN(c2nc(-c3ccccc3)cs2)C(=O)C1 the results were ssDAF-12 act -2, Wee1 stabilizer -2, DAX1 inh-1 -1, hgDAF12 agonist -5, DAX1 inh-2 -2 and hcDAF-12 act -3.
Screening O=C(NCc1ccc(Cl)c(Cl)c1)c1cc(C2CCCCN2C(=O)c2cccs2)on1 (centres undefined) returned ssDAF-12 act -1, DAX1 inh-1 -2, hgDAF12 agonist -1 and hcDAF-12 act -2.
For Cc1ccc2cc(CNC[C@H]3O[C@@H](n4cc(C)c(=O)[nH]c4=O)C[C@@H]3O)c(N3CCOCC3)nc2c1 the results were ssDAF-12 act -1, DAX1 inh-1 0, hgDAF12 agonist 3, DAX1 inh-2 0 and hcDAF-12 act -1.
Cc1cccc(N2CCN(C(=O)c3ccccc3NC(=O)C3CC=CCC3C(=O)O)CC2)c1 (centres undefined) was read as ssDAF-12 act -1, Wee1 stabilizer 0, DAX1 inh-1 0, hgDAF12 agonist 0, DAX1 inh-2 4.4* and hcDAF-12 act 1.
`COC(=O)c1cnc(N2CCOCC2)nc1C(F)(F)F` gave ssDAF-12 act 0, Wee1 stabilizer 10*, DAX1 inh-1 1, hgDAF12 agonist 1, DAX1 inh-2 3 and hcDAF-12 act -1.
Screening O=C(COc1ccc(Cl)cc1Cl)Nc1ccc(C(=O)Nc2ccccc2C(=O)O)cc1 returned ssDAF-12 act 0, DAX1 inh-1 4.3*, hgDAF12 agonist 0, DAX1 inh-2 0 and hcDAF-12 act 2.
`COc1ccc(-c2nnc(SCC(=O)N3CCCC3)o2)c(OC)c1` gave ssDAF-12 act -1, DAX1 inh-1 1, hgDAF12 agonist 12*, DAX1 inh-2 1 and hcDAF-12 act 2.
For CC(C)Cn1cc(C(=O)NCCCN2CCC(C)CC2)c2c3ccccc3n(C)c2c1=O the results were ssDAF-12 act -1, DAX1 inh-1 2, hgDAF12 agonist -2, DAX1 inh-2 5.3* and hcDAF-12 act 3.
Cc1ccc(S(=O)(=O)N2CCOCC2)cc1NC(=O)CSCc1c(C)noc1C was read as ssDAF-12 act -1, DAX1 inh-1 3.6*, hgDAF12 agonist 0, DAX1 inh-2 1 and hcDAF-12 act -1.
For Cc1ccc(Nc2nc(CSc3nnnn3C)cs2)cc1 the results were ssDAF-12 act 1, Wee1 stabilizer 0, DAX1 inh-1 2, hgDAF12 agonist 11*, DAX1 inh-2 1 and hcDAF-12 act 2.
Screening C[C@H]1CN([C@@H](C)CO)S(=O)(=O)c2ccc(Br)cc2O[C@H]1CN(C)C(=O)Cc1ccncc1 returned ssDAF-12 act -1, DAX1 inh-1 0, hgDAF12 agonist 1 and hcDAF-12 act -1.
For C#CCn1c(=NC(=O)c2cccs2)sc2cccc(OC)c21 the results were ssDAF-12 act 0, Wee1 stabilizer -1, DAX1 inh-1 -2, hgDAF12 agonist 8, DAX1 inh-2 1 and hcDAF-12 act 3.
For COc1ccc(NC(=O)CN(C)C(=O)CNC(=O)c2ccc3ccccc3c2)cc1 the results were ssDAF-12 act 1, DAX1 inh-1 3, hgDAF12 agonist 9, DAX1 inh-2 4.2* and hcDAF-12 act 3.
Cc1ccc(OCCC(=O)OC(C)C(=O)Nc2ccc(Cl)cn2)cc1 (centres undefined) was read as ssDAF-12 act -1, DAX1 inh-1 -1, hgDAF12 agonist 0, DAX1 inh-2 0 and hcDAF-12 act 0.
O=C(/C=C/c1ccc(F)cc1)Nc1cc(S(=O)(=O)N2CCOCC2)ccc1N1CCCC1 was read as ssDAF-12 act -1, Wee1 stabilizer -3, DAX1 inh-1 0, hgDAF12 agonist 3, DAX1 inh-2 0 and hcDAF-12 act -2.
CC1CCCN(S(=O)(=O)c2coc(C(N)=O)c2)C1 (centres undefined) was read as ssDAF-12 act -2, Wee1 stabilizer -2, DAX1 inh-1 0, hgDAF12 agonist 3, DAX1 inh-2 5.1* and hcDAF-12 act -1.
